Hits are enriched below; roughly 3% of the tested compounds scored in any of these assays.
LmPK inhibitor: blocks Leishmania mexicana pyruvate kinase activity. Q27686. purified LmPK, Kinase-Glo ATP luminescence, 1 h. Potency, µM (top dose mostly 57.5 µM), actives largely listed as inhibitors. hit rate 0.37% among 290,000. AID 1721
Target sequence (Q27686 whole entry, looked up): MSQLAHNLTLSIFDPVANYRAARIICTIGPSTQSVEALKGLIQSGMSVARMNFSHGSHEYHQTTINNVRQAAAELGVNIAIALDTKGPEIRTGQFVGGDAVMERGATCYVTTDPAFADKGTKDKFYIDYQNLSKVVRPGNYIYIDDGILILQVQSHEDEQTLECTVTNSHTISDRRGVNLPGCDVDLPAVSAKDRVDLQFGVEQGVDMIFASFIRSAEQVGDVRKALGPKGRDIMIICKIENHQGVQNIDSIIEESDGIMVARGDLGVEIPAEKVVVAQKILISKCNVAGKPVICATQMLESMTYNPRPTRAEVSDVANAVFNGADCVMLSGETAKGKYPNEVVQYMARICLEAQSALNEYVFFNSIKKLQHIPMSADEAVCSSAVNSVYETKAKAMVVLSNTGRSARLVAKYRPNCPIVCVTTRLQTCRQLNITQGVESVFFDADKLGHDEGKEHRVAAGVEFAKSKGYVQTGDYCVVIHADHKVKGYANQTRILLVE
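Screened at intermediate enzyme activity to detect both inhibitors and activators: LmPK at 0.1 nM, with a 0.5 nM enzyme column as activation reference. PEP 0.5 mM, ADP 0.1 mM; ATP detected by luminescence after 1 h.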
RE007 growth inh: less growth of the S. pombe RE007 Vpr strain; S. pombe RE007 Vpr strain, BacTiter-Glo ATP luminescence, 24 h; Potency, µM (highest dose often 92.2 µM), most hits filed as inhibitors; hit rate 0.21% among 360,000; active = well fitted falling curve with a large enough effect; inconclusive = small, poorly fitted or top-dose-only effect; inactive = no such curve, though single readings can be large or run the other way; note: nearly all actives have a fitted effect of over 50% in size
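Fission yeast RE007 carrying one integrated HIV-1 vpr copy, seeded at OD 0.01 in PMG+AL medium with 23 nL pinned compound. Grown 24 h at 30 degrees; viability read by BacTiter-Glo luminescence after 5 min.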
Tb PYK inh: T. brucei pyruvate kinase inhibition. Q57TT1. TbPYK enzyme, Kinase-Glo Plus ATP luminescence, 45 min. Potency, µM (titrated, usually from 76.8 µM), usual class: inhibitors. hit rate 0.12% among 410,000. AID 624173; note: nearly all actives have a fitted effect of over 50% in size
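Enzyme and substrate buffer are dispensed first and compound is pin-transferred. ADP at 130 uM final then starts the reaction, which runs 45 min at room temperature. Detection reagent is added for 10 min before luminescence is imaged.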
Sm TGR block: inhibitors of Schistosoma mansoni thioredoxin glutathione reductase; Q962Y6; purified TGR, DTNB reduction, TNB absorbance 405 nm; Potency, µM (titrated, usually from 114 µM), actives largely listed as inhibitors; hit rate 3% among 360,000; note: nearly all actives have a fitted effect of over 60% in size
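Kinetic colorimetric format: TGR-catalysed, NADPH-driven DTNB reduction monitored via TNB absorbance. Enzyme dispensed at 20 nM; compound exposure 15 min at room temperature before reaction start.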
Numbers stand for hits; i = inactive; ? = inconclusive; nt = no result given; [ ] = remark or other dose. Unless noted, calls come from the whole dose curve; as a rule, active = well fitted curve in the direction sought with a large enough effect; inconclusive = small, poorly fitted or top-dose-only effect, or another doubt; inactive = no such curve, though single readings can be large; an effect the other way counts as inactive or inconclusive.

SMILES	LmPK inhibitor	RE007 growth inh	Tb PYK inh	Sm TGR block
CCN(CC)CCCNC(=O)CCCn1c(=O)[nH]c2ccc(Br)cc2c1=O	nt	nt	i	i
CC(C)c1cc(Cn2c3ccccc3c(=O)n2C(C)Cn2cc(C3=CCCCC3)nn2)on1 (configuration not stated)	nt	i	nt	nt
COc1ccc(CNC(=O)c2nc(S(=O)(=O)Cc3ccccc3)ncc2Cl)cc1	i	i	i	2.5µM
Cc1ccc(CNC(=O)c2cn(C3CCCCC3)c(=O)c3c2c2ccccc2n3C)o1	i	i	i	10µM
CCN(CC)C(=O)/C(C#N)=C/c1cc(O)c(O)c([N+](=O)[O-])c1	nt	nt	i	nt
CCOC(=O)C1(C)CCCN(C(=O)c2ccc(C#N)cc2)C1 (configuration not stated)	nt	i	i	nt
Cc1ccccc1N/N=C/c1sc(=O)n(Cc2cccc(C(=O)O)c2)c1Cl	i	i	i	10µM
COC(=O)c1c(NC(=O)c2ccc(S(=O)(=O)N3CCCCC3)cc2)sc2c1CCN(C)C2	nt	nt	i	i
CCc1cccc(C)c1NC(=O)C(NS(=O)(=O)c1ccc2c(c1)CCC(=O)N2)c1ccccc1 (configuration not stated)	nt	nt	i	i
S=c1[nH]nc(-c2ccc(Br)o2)n1Cc1ccccc1	?	i	10µM	i
O=C(Nc1ccccc1Cl)c1cc(C2CCCCN2C(=O)c2ccccc2)on1 (configuration not stated)	nt	i	i	nt
CCN(CC(=O)Nc1c(F)cccc1F)C(=O)CSc1ccccc1	nt	i	i	i
C=CCNC(=O)c1ccccc1NC(=O)C1CC(=O)N(C(C)C)C1 (configuration not stated)	i	i	i	17.8µM
COc1ccc(-n2nc3c(c2NC(=O)c2ccc(Br)o2)CS(=O)(=O)C3)cc1	i	i	i	35µM
O=C(Nc1ccc(S(=O)(=O)N2CCOCC2)cc1)c1ccc([N+](=O)[O-])o1	i	?	i	28.2µM
C[C@H]1CN([C@@H](C)CO)C(=O)c2cc(Br)cnc2O[C@@H]1CN(C)C(=O)Nc1ccc(C(F)(F)F)cc1	nt	i	i	nt
Cc1cc(C)nc(/N=C(\N)N2CCCCC2)n1	i	i	i	45µM
COc1ccc(S(=O)(=O)Nc2cc(S(=O)(=O)N3CCOCC3)ccc2OC)cc1	nt	i	i	nt
Cc1ncsc1C(=O)N1CCCC(C(=O)c2ccc3ccccc3c2)C1 (configuration not stated)	i	i	i	i
CCc1ccc(N2C(=O)NC(=O)/C(=C\C=C\c3ccco3)C2=O)cc1	i	i	i	11µM
COCCCN(C(=O)c1cc(-c2ccco2)nc2ccccc12)c1c(N)n(Cc2ccccc2)c(=O)[nH]c1=O	nt	i	i	16µM
CC1(OC(=O)C2CCCC2)C(=O)C=C2C=C3CCCCN3C=C2C1=O (configuration not stated)	i[11.5 µM]	i	i	i
O=C(CCS(=O)(=O)c1ccccc1Cl)NCc1ccc(F)cc1	i	i	i	31.6µM
O=[N+]([O-])c1ccc(N2CCOCC2)c2c1no[n+]2[O-]	nt	45µM	i	nt
CCOc1ccc(-c2nc3c(c(SCC(=O)N4CCCCC4)n2)Cc2cccc(OC)c2O3)cc1	nt	nt	i	i
SMILES	LmPK inhibitor	RE007 growth inh	Tb PYK inh	Sm TGR block
Cc1noc(/C=C/c2ccco2)c1S(=O)(=O)N1CCC(C(=O)NC(C)c2ccccc2)CC1 (configuration not stated)	i	i	i	i
Cc1ccc(S(=O)(=O)C(CNC(=O)COc2ccccc2)c2ccco2)cc1 (configuration not stated)	nt	nt	i	?
N#CC1=C(N)C2=CCCC[C@H]2[C@H](c2ccccc2)C1(C#N)C#N	i	i	i	44.7µM
OCCC1CN(Cc2c(O)ccc3ccccc23)CCN1CCc1ccccc1 (configuration not stated)	i	i	i	0.63µM
COC/C=C/C1=CC2=CC(=O)C(C)(OC(=O)C3CCCC3)C(=O)C2=CO1 (configuration not stated)	i	i	i	3.55µM
O=C(Nc1ccc(CN2CCOCC2)cc1)c1ccco1	i	i	i	i
CSc1ccc(/C=N/NC(=O)c2cccc(O)c2)cc1	8.9µM	i	i	i
CCOc1ccc(CNC(=O)c2cnc3sc(N4CCOCC4)nn3c2=O)cc1OC	nt	nt	i	i
N#CCCS(=O)(=O)c1nnnn1-c1ccccc1	i	nt	nt	7.1µM
COC(=O)c1ccc(CN2CCN(Cc3ccc(C(=O)OC)o3)CC2)o1	i	i	i	35µM
CCn1cc(C(=O)Nc2ccccc2)c(=O)c2ccc(C)nc21	i	nt	nt	i
CN1C2C=C3C(C#N)=C(N)C(C#N)(C#N)C(c4ccc(Br)cc4)C3C1CC2 (configuration not stated)	i	i	i	i
O=C1OC(c2cc(I)c(O)c(I)c2)(c2cc(I)c(O)c(I)c2)c2ccccc21	nt	nt	i	nt
O=C(Cn1c(=O)nc(-c2ccccc2)c2cc(Cl)ccc21)NCCCc1ccccc1	nt	nt	i	i
Cc1cc(C)c2[nH]c(=O)c(CN(Cc3ccco3)C(=O)C3CCCO3)cc2c1 (configuration not stated)	i	i	i	25.1µM
CCOC(=O)c1ccc(-n2c(C)ccc2C)cc1	i	i	i	28.2µM
COc1ccc2[nH]c3c(=O)n(CCCCC(=O)NCCN4CCCC4)c(=S)[nH]c3c2c1	7.08µM	i	6.31µM	i
COC(CN(C(=O)CCl)C(C(=O)NC1CCCCC1)c1ccc(Cl)cc1)OC (configuration not stated)	i	i	i	22µM
O=C(N/N=C\c1ccco1)c1cncc(Br)c1	i	nt	nt	i
C#CCSc1nncn1C(=O)/C=C/c1ccccc1	i	i	i	71µM
CCOC(=O)c1sc(S(C)(=O)=O)c2c1CCc1conc1-2	i	i	i	13µM
COc1ccc(OC)c2sc(N3CCc4ccccc4C3)nc12	i	i	i	i
CC(C)Cc1nnc(NC(=O)C2CCCC2)s1	i	i	i	i
COc1ccc(-c2cn3c(n2)sc2cc(C(=O)NCCc4ccc(OC)cc4OC)ccc23)cc1	nt	nt	i	i
O=C1C=CC2(O[C@H](c3ccccc3)[C@@H](c3ccccc3)O2)[C@H](Sc2ccccc2O)C1	nt	39.8µM	?	nt
SMILES	LmPK inhibitor	RE007 growth inh	Tb PYK inh	Sm TGR block
COc1cccc(-c2nc(CS(=O)(=O)CC(=O)NCCCOC(C)C)c(C)o2)c1	i	i	i	?
COc1ccc(NC2CC(=O)N(c3cc([N+](=O)[O-])ccc3C)C2=O)cc1 (configuration not stated)	i	i	i	40µM
Cn1cccc1Cc1nnc(SCC(=O)NCc2ccco2)n1CCc1ccccc1	i	i	i	50.1µM
O=C(On1c(-c2ccccc2)nc2ccccc2c1=O)c1ccco1	i	?	i	6.31µM
Cc1ccccc1NC(=S)NNC(=O)c1cccnc1	17.8µM	i	4.47µM	i
O=C1CSC(c2cn(-c3ccccc3)nc2-c2cc3ccccc3oc2=O)N1Cc1ccco1 (configuration not stated)	i	i	i	22µM
COc1cccc(CNC(=O)[C@@H]2CCCN2C(=O)[C@H]2CCCCN2C(=O)c2cccc(OC)c2)c1	nt	i	i	nt
COc1ccc(/C=C2\N=C(C)OC2=O)cc1OC	i	i	i	15.8µM
O=C(O)c1ccc(-c2c[nH]c3ccc(-c4ccccc4)cc23)cc1C1CCCC1	nt	nt	i	nt
O=C(c1ccc(-c2cccc([N+](=O)[O-])c2)o1)N1CCN(c2ccc([N+](=O)[O-])cc2)CC1	nt	i	i	i
O=C(Nc1ccccc1)c1ccc(-c2ccccc2Cl)o1	i	i	i	i
CSCc1ccc(C(=O)N2CCC(N3CCC(C(=O)NC(C)C)CC3)CC2)o1	i	i	i	i
CC(C)N1C(=O)CC(Nc2cccc3cccc(N)c23)C1=O (configuration not stated)	i	i	i	?
